Data as given in PubChem BioAssay (NCATS).
Results filed as inconclusive are left out. Entries that show only a call come without a potency. Activity calls are given as the source filed them. The call rests on the fitted dose curve; in most records, active means well fitted inhibition curve with a large enough effect; inconclusive means small, poorly fitted or top-dose-only effect; inactive means flat fitted curve, though single readings scatter.

How the values were obtained:
Assay in all cases: qHTS profiling for inhibitors of Plasmodium falciparum proliferation (AID 504749); further: nearly all actives have a fitted effect of over 60% in size
Conditions in all cases: P. falciparum in erythrocytes, SYBR Green DNA, 72 h; series mostly up to 12.8 µM
AA1029 = test system: AA1029
Procedure, shortened: (§1)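 SYBR Green fluorescence of parasite DNA, read after lysis and overnight dark incubation, measured growth over 72 h in erythrocyte culture at 0.3% parasitemia and 2.5% hematocrit. Data normalised to DMSO and 0.29 uM artemisinin, with plate-drift correction.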

ATS95 = test system: ATS95
Procedure, shortened: as §1

C2A = test system: C2A
Procedure, shortened: as §1

CP211 = test system: CP211
Procedure, shortened: as §1

CP217 = test system: CP217
Procedure, shortened: as §1

CP250 = test system: CP250
Procedure, shortened: as §1

CP252 = test system: CP252
Procedure, shortened: as §1

CP256 = test system: CP256
Procedure, shortened: as §1

CP265 = test system: CP265
Procedure, shortened: as §1

CP269 = test system: CP269
Procedure, shortened: as §1

CP325 = test system: CP325
Procedure, shortened: as §1

CP329 = test system: CP329
Procedure, shortened: as §1

CP335 = test system: CP335
Procedure, shortened: as §1

ECU = test system: ECU
Procedure, shortened: as §1

FAB9 = test system: FAB9
Procedure, shortened: as §1

N140 = test system: N140
Procedure, shortened: as §1

PAD = test system: PAD
Procedure, shortened: as §1

PC15 = test system: PC15
Procedure, shortened: as §1

PC26 = test system: PC26
Procedure, shortened: as §1

SC27B = test system: SC27B
Procedure, shortened: as §1
Potency means the concentration at half of the fitted maximal effect.

Cc1cc(/C=C\c2ccc3cc(N(C)C)ccc3[n+]2C)c(C)n1-c1ccccc1
Potency (AA1029): 1580 nM (active)
Potency (ATS95): 1580 nM (active)
Potency (C2A): 2510 nM (active)
Potency (CP211): 1810 nM (active)
Potency (CP217): 3160 nM (active)
Potency (CP250): 2820 nM (active)
Potency (CP252): 3550 nM (active)
Potency (CP256): 1580 nM (active)
Potency (CP265): 2510 nM (active)
Potency (CP269): 2560 nM (active)
Potency (CP325): 2560 nM (active)
Potency (CP329): 2030 nM (active)
Potency (CP335): 572 nM (active)
Potency (ECU): 2510 nM (active)
Potency (FAB9): 2000 nM (active)
Potency (N140): 3980 nM (active)
Potency (PAD): 3160 nM (active)
Potency (PC15): 3550 nM (active)
Potency (PC26): 3610 nM (active)
Potency (SC27B): 2510 nM (active)

O=C(Cc1cccs1)NC1C(=O)N2C(C(=O)[O-])=C(C[n+]3ccccc3)CSC12 (stereo not given)
Potency (AA1029): inactive
Potency (ATS95): inactive
Potency (C2A): inactive
Potency (CP211): inactive
Potency (CP217): inactive
Potency (CP250): inactive
Potency (CP252): inactive
Potency (CP256): inactive
Potency (CP265): inactive
Potency (CP269): inactive
Potency (CP325): inactive
Potency (CP329): inactive
Potency (CP335): inactive
Potency (ECU): inactive
Potency (FAB9): inactive
Potency (N140): inactive
Potency (PAD): inactive
Potency (PC15): inactive
Potency (PC26): inactive
Potency (SC27B): inactive

CC(C)N1CCN(c2ccc(OC[C@@H]3CO[C@@](Cn4cncn4)(c4ccc(Cl)cc4Cl)O3)cc2)CC1
Potency (AA1029): inactive
Potency (ATS95): inactive
Potency (C2A): inactive
Potency (CP211): inactive
Potency (CP217): inactive
Potency (CP250): inactive
Potency (CP252): inactive
Potency (CP256): inactive
Potency (CP265): inactive
Potency (CP269): inactive
Potency (CP325): inactive
Potency (CP329): inactive
Potency (CP335): inactive
Potency (ECU): inactive
Potency (FAB9): inactive
Potency (N140): inactive
Potency (PAD): inactive
Potency (PC15): inactive
Potency (PC26): inactive
Potency (SC27B): inactive
